The campaign covered roughly 53,000 sequences. About 3,700 (7%) were called active. The sample as a whole holds a higher share of actives than the screen did. A number with no mark means an inactive call.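 The calls were made as follows: active = gene knockdowns whose robust z-score for IL-1 alpha signal is at least 2 or at most -2, so actives lie on both sides; inactive = the rest.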

This assay can be described thus: Components of the Cytosolic LPS Sensing Pathway: Gene Identification via Genome-wide siRNA Screen.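 Also: robust z of the log signal after scaling to non-targeting control siRNA wells of the plate.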 The following applies: RAW264.7 macrophages, IL-1a HTRF, actives lie on both sides, screened at 100 nM (by protocol), cells primed 5 h with Pam3CSK4 first. In a few lines: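 Three distinct siRNAs per gene were tested singly at 100 nM in RAW264.7 macrophages. Following Pam3CSK4 priming and 24 hour LipidA transfection, IL-1a secretion was read by HTRF.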
Consider GGUUCUGGAGAACAGAGUCTT against 4930483J18Rik, for which the z-score was -0.44. As for CCCAAUCAGCAUUUGCUCUTT against H2-M10.3, the figure is 0.104; as for GGGCUAGCAUCACAGUUUUTT against Tigd3, 2.3 (active).

For GCUAAACCCAAAAACACAATT against Sim2, the z-score was 1.04. As for CCAAGAUUAACCAUAACACTT against Mrpl50, the figure is 0.017; as for GCAAGUUAACCAGACCCAATT against Mro, 0.709; as for GCGUGUACAAGGCUAUUCATT against Stk4, 1.19.

GGAAGAUCAUAAUGGACAGTT against Pcsk9: the z-score was 6.01 (active).

As to GGAGAUAAUCCUGAAUGGCTT against Hsd3b6, the z-score is -1.18. Turning to GCUCUAAAUGAACAUCUCATT against Snai3, the z-score was 0.322. For GGUCUUCAACCCUGUUUGGTT against Gpsm3, the z-score was 0.329.

With GGAGCUCUUGGAUAUAAAATT against Eif4enif1, the z-score is 0.223. To GGACCUCACAAUGAGUAUGTT against Thtpa belongs 1.23; to GGUUAGCAGGGACCUAAUGTT against Zfp94, 2.57 (active); to GGAGCAUGUCUUUAAGAAGTT against Stac, -1.15. Regarding GGAAACAAGAUUACAUCAATT against Adamts2, the z-score was 2.04 (active).

For the sequence GCAAAUUCUCGGUGUCAAATT against Ezh2, the z-score was -1.04. As for GCGACUGUGGUGGUUACAUTT against Bcas2, the figure is 0.444; as for CCCUCUACUACUGCAUCGUTT against Xkr7, 1.74. To CCUACUGGAGUCUCCUCUUTT against Tmem116 belongs 0.36; to GGAAAGGAACUAGCAACGATT against Art3, -0.642; to GGAAAGCAAAAAGUUUCAGTT against Fam118b, -1.14.

As to GUGACAAUGAAAAAUGUGUTT against Clec4b1, the z-score was -2.42 (active). Consider GGAGGACGUGAACUUUGACTT against Stk32c, for which the z-score is 0.648. To GGGAUCAUUGCUGUCCUCUTT against Adora2b belongs -1.33; to GGGACAAGGCCUCGAUAUUTT against Ggps1, 0.958; to GGGUGAGACUUUUAUUAUUTT against Epdr1, -0.468. As to GGCUUUGAGCAUGUUUUCATT against Hspb7, the z-score is 7.14 (active). As for GGUUCUGGCUGGAAUCUACTT against Gnl1, the figure is -0.987; as for CCAACUUUCUCUUAGGAAATT against Igfl3, -0.487; as for GGAGGUUACAAUCCAUGAGTT against Anapc1, -0.951. For the sequence GGCCUUUGUAGUAUCCCAGTT against Nudt16, the z-score was -0.709. For GGUUGUACUGAGUAGCUGGTT against Slc7a4, the z-score was 0.997. On to GGACUUCUUAAUGUUUUACTT against Phf11a, for which the z-score is 0.398.

Take GGCCCUCUGAGAUUAAUGUTT against Nfkbid: the z-score is 2.58 (active). To CCAAUUGCUCUCCAUGAAATT against Coro1c belongs 0.331; to GGUAUAGCCACAGGUACAUTT against Phxr5, -0.368. As to GGGAGACCGGCAAAAAAAATT against Pde1b, the z-score was 0.999. To GAGCCACUUUCUCAAGUGUTT against Pou3f1 belongs 3.02 (active); to GGAAUUAACAGAGAAGAAATT against Rgs13, -0.848; to GGCGUGAUCGCUCUCCAAUTT against Ncoa5, 0.834. To “GGUGAAAGACCACAAAUUCTT against Prkca” belongs -0.824; to GGAUAGUUUUGUGUUUGAUTT against Gab2, 0.932; to CCGAAAAUGGUAAAUAACUTT against Rnf17, 0.111. Regarding CCGGAAAUUUCUGAUGGAGTT against Eif4ebp1, the z-score was 2.19 (active).

Take GCAAUGUGCACGAUGAUGATT against Pik3cg: the z-score was -0.79. To CGGUGAAAGACUUCAGUAUTT against Ppfibp1 belongs 0.578; to CGGGUGAUGCCUAUGUCAUTT against Gsn, 0.837; to GGAAUACAAAUUCAAGAUCTT against Vamp5, -0.82. Regarding GGGACUGGAUCCUUGAUAUTT against Ebi3, the z-score was 0.677. GGCCCAUCUGAGGAAGCUUTT against Magea4: the z-score was -1.55. As for GGGUAUUCCUUCCAACACCTT against Lrrc4, the figure is -2.14 (active). As for GCAAGAGACCUUGUUAUAGTT against Cttnbp2nl, the figure is -0.426. With GCUGUACGUUUGCACAUUCTT against Rc3h1, the z-score was -2.87 (active). For the sequence CCUACGCCAAGCAGUAUGATT against Mcm3, the z-score was 0.286. Turning to GCUGAGAGACUUGUGAAAUTT against Ndufb11, the z-score was 1.06.

For the sequence GGAUGAGAAACCAUUUAAATT against Oas1f, the z-score was -1.08. As for GGAAUCUGAAUUUUUGUGUTT against Commd1, the figure is -0.576; as for GGAUGUCUCAAAGUAAGAATT against Cd55b, -0.124.

For GGACCACAACACAAAUCUGTT against Fasl, the z-score is 1.49. With GGCAAAGUACUACGUGCAGTT against Sh3bp5, the z-score is -0.225. Consider GGAAGCAUUGAAGAUAAGATT against Topbp1, for which the z-score was -0.273. As for CGUUUAAAGACUAGCAAGATT against Tab1, the figure is 0.0468; as for GGCCUGGGAAGUGAACAAATT against Faah, -0.721. As to GCGAGUUGAAGACUGAAGGTT against Ccdc68, the z-score was 1.44. To GGACAAAGAAUCCAAAAUATT against Etv6 belongs 2.25 (active); to GCCAAUUUGACUUGUAAGUTT against Slc22a3, 1.4; to GCUCAAAGGACCUCUGAGCTT against Slc29a2, -1.28. As for GGAGGGACUUACCACAAGGTT against Timeless, the figure is 0.282; as for CCUUAUCUGGAGUGCGAGATT against Gpr158, 0.452; as for CCCUACAGUACUAAUCAAATT against Ptgs2, 0.6. Take GGAUUUUCAUCGUGCUUUGTT against Necab3: the z-score was 1.23. To GUUCAUGUCUAUCCUGUCUTT against Hba-x belongs -2.45 (active). As for GCUGGAGAUGAUUGUCUGATT against Psmd8, the figure is -1.22; as for AUGUCAGCGGCCCUAGAUGTT against Adam34l, -2.09 (active); as for GGAAGUUUGUAGAGUAUGUTT against Xylt1, -0.187.

On to GGAGGAUUACAACACUGUUTT against Enpp3, for which the z-score was -0.617.

With CCGCUUUUGUCAAGUUUUCTT against Asap1, the z-score is 2.65 (active).

Regarding GGGCUUUGUUUCCAAGUUGTT against Muc15, the z-score was -0.285. Take CCUGUUUAAACUCUGCGGATT against Vit: the z-score was 0.678. To CGGUUAACUGGAAAGUGCGTT against Tmem132e belongs 2.99 (active). To GGACAGCUCUCAGAAUUCUTT against Ctse belongs -1.13.

In the case of GGUAGAGCAUCAGUAUCUATT against Tex16, the z-score was -0.47. As for GGAUGAAGAUGAAAAGGAATT against Ube3a, the figure is -0.519.

As for GGGCAUCAAGUGUAAAAAATT against Med7, the z-score is -0.384. As for GCUUGGAAGGGACUUCAAUTT against Trp73, the figure is 2.97 (active).

Consider GCAUACAAUCAUGUAAGAGTT against Adprh, for which the z-score was 0.0994. CGUUUAUUGUAACCAGAAUTT against Fam168b: the z-score was 0.263. As for GGCAAAACAACUUUAUUCCTT against Ucp2, the figure is 1.14. To GCUGAAAGGAAUGUGCUCATT against Hspa8 belongs -1.57; to GGCUUUGCUACUUGGGAUATT against Wdr86, 3.16 (active). As for GGAAAAGCAGACAUGUGAUTT against Dedd, the figure is -0.875; as for “CGAACGGAAAAAUGGAAGUTT against Mrtfb”, 0.784. Turning to GGAUAACUGCUUCAUUUCCTT against Agbl1, the z-score was 0.62.

For the sequence CCACAUGUCACAUCUUUUCTT against Mrpl47, the z-score is 0.16. In the case of GGAGCAUAUAUAGAAUUAGTT against Mrps22, the z-score is 3.01 (active). On to GCUCAACCUAACUUUGUGGTT against Ccdc3, for which the z-score was 0.421.

With CCCGACCUCAACAUUUGUATT against Bmp2k, the z-score is -0.265. As for GGUCCUCGGUUACAGAAACTT against Cnr2, the figure is -0.263. To CGAGGACAAAAAUACCGACTT against Supt6 belongs -1.51; to CCCUCUGAACUAUAUGACUTT against Olfr700, -1.09.

Take GGAAAAUGGAGAACUAAAGTT against Uxs1: the z-score is 1.88.

Regarding GGUGCUAGGAAUGAACGGGTT against Ripply1, the z-score was 0.478. As for CCAACUCUAAUAAUAACAGTT against Slc22a26, the figure is 3.31 (active); as for GGCUUUUUCUACAUGCGCCTT against Olfr1104, -0.236. As for GGACGCGGGAAAAAUGUUCTT against Hnrnpab, the figure is 1.37; as for GCCCUACCUUACCUGAUACTT against Rab17, 2.03 (active); as for CCAAGGGUUGCUUCGAGCATT against Upk1a, -0.489.

(Values after PubChem BioAssay AID1508600 (Functional Genomics Laboratory (NCATS/FGL), 2020).)
